Results published in publication PMC5700166.
Positions count from the first letter of the chain named.

Key:
Test in all cases: protein-binding microarray (PBM); PBM: ~300 nM protein, 6 mM HEPES pH 7.8, 80 mM KCl, 0.5 mM EDTA, 0.5 mM EGTA, 6% glycerol, 35 ng/ul poly-dIdC, 1% milk, 1 h, room temperature; Ap Aiptasia and Nv Nematostella (sea anemones) / Co Capsaspora / Aq Amphimedon (sponge) / Dm Drosophila / Hu human; RHD is the Rel homology domain; high values mean tight binding
Details in all cases: dsDNA, one strand shown
[1] = biological target: T1, GST-Ap-NF-kB RHD (Exaiptasia pallida (Aiptasia), UniProt A0A913YAJ5 2-422)
T1 sequence: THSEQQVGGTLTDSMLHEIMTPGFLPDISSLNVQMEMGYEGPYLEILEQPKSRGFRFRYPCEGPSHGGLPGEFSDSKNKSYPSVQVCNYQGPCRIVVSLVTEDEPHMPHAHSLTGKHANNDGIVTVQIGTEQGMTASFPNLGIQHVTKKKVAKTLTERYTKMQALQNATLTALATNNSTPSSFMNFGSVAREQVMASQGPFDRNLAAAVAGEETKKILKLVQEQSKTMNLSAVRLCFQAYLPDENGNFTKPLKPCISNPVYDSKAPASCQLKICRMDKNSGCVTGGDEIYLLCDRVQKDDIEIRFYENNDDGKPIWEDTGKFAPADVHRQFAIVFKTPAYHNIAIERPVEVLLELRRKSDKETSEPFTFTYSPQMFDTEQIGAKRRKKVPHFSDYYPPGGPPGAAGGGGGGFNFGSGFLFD

[2] = biological target: T2, GST-Nv-NF-kB (Cys allele) (Nematostella vectensis, UniProt E5G601 2-411)
T2 sequence: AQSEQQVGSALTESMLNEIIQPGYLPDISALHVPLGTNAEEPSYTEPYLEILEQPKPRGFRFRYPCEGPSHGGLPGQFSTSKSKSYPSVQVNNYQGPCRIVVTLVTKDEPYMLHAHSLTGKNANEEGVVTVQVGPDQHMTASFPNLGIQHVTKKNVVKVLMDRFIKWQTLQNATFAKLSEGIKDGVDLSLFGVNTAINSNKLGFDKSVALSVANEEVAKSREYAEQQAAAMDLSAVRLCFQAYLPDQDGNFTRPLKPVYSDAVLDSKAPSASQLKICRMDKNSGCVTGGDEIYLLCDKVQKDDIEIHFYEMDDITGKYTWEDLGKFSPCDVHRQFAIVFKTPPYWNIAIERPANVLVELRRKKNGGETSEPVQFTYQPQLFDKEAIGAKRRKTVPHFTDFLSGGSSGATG

[3] = biological target: T3, GST-Nv-NF-kB (Ser allele) (Nematostella vectensis, UniProt A7UNT2 2-411)
T3 sequence: T2 sequence with Q21R, C66S, S207N, E215Q, V217A, E225K, A268E, D399E

[4] = biological target: T4, GST-Co-NF-kB (Capsaspora owczarzaki, UniProt F1ARL5 200-546)
T4 sequence: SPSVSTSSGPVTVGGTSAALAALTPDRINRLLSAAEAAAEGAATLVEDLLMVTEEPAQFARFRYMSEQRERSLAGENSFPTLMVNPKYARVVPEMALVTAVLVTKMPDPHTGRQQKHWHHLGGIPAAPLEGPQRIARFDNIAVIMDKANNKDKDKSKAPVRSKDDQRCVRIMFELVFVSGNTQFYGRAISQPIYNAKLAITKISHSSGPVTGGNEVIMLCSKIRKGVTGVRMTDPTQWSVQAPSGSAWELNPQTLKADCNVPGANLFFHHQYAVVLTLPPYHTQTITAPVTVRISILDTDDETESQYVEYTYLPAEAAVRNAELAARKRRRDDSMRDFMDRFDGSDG

[5] = biological target: T5, GST-Dm-Relish (Drosophila melanogaster, UniProt Q94527 99-473)
T5 sequence: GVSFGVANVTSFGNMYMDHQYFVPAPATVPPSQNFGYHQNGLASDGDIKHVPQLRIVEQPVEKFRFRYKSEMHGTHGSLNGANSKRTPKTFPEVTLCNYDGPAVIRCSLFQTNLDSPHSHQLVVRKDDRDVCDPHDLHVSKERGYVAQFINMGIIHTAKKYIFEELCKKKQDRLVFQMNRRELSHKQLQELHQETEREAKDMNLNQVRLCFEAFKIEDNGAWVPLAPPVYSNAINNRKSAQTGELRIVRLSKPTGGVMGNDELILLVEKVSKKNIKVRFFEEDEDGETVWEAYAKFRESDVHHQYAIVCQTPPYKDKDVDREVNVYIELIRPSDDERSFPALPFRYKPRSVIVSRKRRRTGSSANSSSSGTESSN

[6] = biological target: T6, GST-Aq-NF-kB (Amphimedon queenslandica, UniProt A9Y5G7 2-389)
T6 sequence: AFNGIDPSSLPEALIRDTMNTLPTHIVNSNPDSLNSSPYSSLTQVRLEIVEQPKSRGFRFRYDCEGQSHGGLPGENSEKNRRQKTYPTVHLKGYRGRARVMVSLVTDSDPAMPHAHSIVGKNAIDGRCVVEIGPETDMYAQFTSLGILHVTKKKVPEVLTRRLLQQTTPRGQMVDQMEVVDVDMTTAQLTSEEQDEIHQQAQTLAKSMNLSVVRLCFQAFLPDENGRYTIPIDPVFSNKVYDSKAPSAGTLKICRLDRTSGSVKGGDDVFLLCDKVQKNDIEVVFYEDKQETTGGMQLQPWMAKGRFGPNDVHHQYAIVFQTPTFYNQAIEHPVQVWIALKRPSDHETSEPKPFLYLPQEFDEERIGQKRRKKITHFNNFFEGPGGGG

[7] = biological target: GST-Hu-p50 (Homo sapiens, UniProt P19838 7-356)
Sequence of GST-Hu-p50 (P19838 7-356): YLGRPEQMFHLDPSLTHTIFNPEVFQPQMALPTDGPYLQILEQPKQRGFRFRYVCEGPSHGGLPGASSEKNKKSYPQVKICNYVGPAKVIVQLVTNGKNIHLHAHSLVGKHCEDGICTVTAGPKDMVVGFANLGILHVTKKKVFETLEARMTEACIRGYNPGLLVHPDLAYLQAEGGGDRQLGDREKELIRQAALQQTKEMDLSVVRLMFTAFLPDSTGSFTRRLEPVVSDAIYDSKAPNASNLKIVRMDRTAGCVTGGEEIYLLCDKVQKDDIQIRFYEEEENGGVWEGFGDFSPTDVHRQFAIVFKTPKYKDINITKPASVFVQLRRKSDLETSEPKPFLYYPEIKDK

Sequence | binding signal [1] [z-score] | binding signal [2] [z-score] | binding signal [3] [z-score] | binding signal [4] [z-score] | binding signal [5] [z-score] | binding signal [6] [z-score] | binding signal [7] [z-score]
CCGATTAACATCAAAATCCCCCCTGATGTTAATCGGGTCTTGATTCGCTTGACGCTGCTG | 10.4 | 9.21 | 10.9 | 8.91 | 9.53 | 8.11 | 7.61
CCGATTAACATCACGTTTCCCCCTGATGTTAATCGGGTCTTGATTCGCTTGACGCTGCTG | 6.91 | 6.46 | 9.03 | 9.58 | 2.71 | 5.17 | 6.64
CCGATTAACATCACGGGTATTCCTGATGTTAATCGGGTCTTGATTCGCTTGACGCTGCTG | 4.85 | 5.05 | 3.76 | 1.3 | 6.78 | 5.48 | 3.53
CCGATTAACATCAGGCGATCCCCTGATGTTAATCGGGTCTTGATTCGCTTGACGCTGCTG | 5.05 | 4.17 | 5.07 | 1.58 | 6.53 | 5.06 | 3.98
CCGATTAACATCAGAAAAGTCCCTGATGTTAATCGGGTCTTGATTCGCTTGACGCTGCTG | 7.92 | 10.1 | 9.94 | 1.28 | 8.36 | 8.15 | 6.91
CCGATTAACATCAAGAAATTCCCTGATGTTAATCGGGTCTTGATTCGCTTGACGCTGCTG | 5.84 | 8.19 | 8.01 | 4.57 | 5.32 | 6.81 | 5.84
CCGATTAACATCAGGGGACGTACTGATGTTAATCGGGTCTTGATTCGCTTGACGCTGCTG | 4.18 | 3.48 | 3.58 | 2.33 | 6.95 | 4.39 | 3.75
CCGATTAACATCAGGGAATCCCCTGATGTTAATCGGGTCTTGATTCGCTTGACGCTGCTG | 14.7 | 13.7 | 14.6 | 6.28 | 11 | 12.1 | 8.34
CCGATTAACATCACGGGGATCCCTGATGTTAATCGGGTCTTGATTCGCTTGACGCTGCTG | 8.72 | 5.48 | 5.51 | 4.27 | 9.65 | 5.88 | 4.51
